Assay outcomes as filed in PubChem BioAssay.
HT1080-NT tox – kills 2HG-producing HT-1080-NT fibrosarcoma cells | HT-1080-NT fibrosarcoma viability, CellTiter-Glo ATP luminescence, 48 h | Potency, µM (doses to about 46.1 µM), inactives show at the highest dose activity, negative = less viability, most hits filed as cytotoxic | 1.6% of 360,000 active | AID 686970;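 also: NT is the 2HG producing partner of a matched IDH1 knockdown line; 0% = DMSO-treated cells and -100% = media-only wells without cells; nearly all actives have a fitted effect of over 55% in size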
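Luminescent CellTiter-Glo readout after 48 hours of compound exposure at 37 degrees C defined viability of HT-1080-NT cells. Activity was normalized to DMSO wells and cell-free media wells; concentration-response curves were fitted and assigned curve classes.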
HT1080 IDH1KD tx – toxicity to HT-1080 IDH1 knockdown cells (counter line); 2% of 360,000 active; Potency, µM (highest dose often 46.1 µM), inactives show top-dose activity, negative = toxicity, actives largely listed as cytotoxic; HT-1080 IDH1 knockdown viability, ATP luminescence, 48 h;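 also: 0% = DMSO wells and -100% = cell-free medium wells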
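Assay cells: HT-1080 with IDH1 knockdown, 750 per well, RPMI/5% FBS. Exposure: 48 h at 37 °C following 2 h pre-incubation. Read: CellTiter-Glo luminescence; fitted concentration-response, curve class assigned.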
KB-V1 cytotox – KB-V1 MDR subline cytotoxicity. Potency, µM (highest dose often 46.1 µM), most hits filed as cytotoxic. KB-V1 MDR cells viability, CellTiter-Glo, 72 h. 3.4% of 400,000 active; also: nearly all actives have a fitted effect of over 60% in size
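Luminescent ATP read-out (CellTiter-Glo, 10 min) measures survival of drug-selected KB-V1 MDR cells after 72 h, 37 degrees C compound exposure. Medium: phenol-red-free DMEM, 10% FBS. Values from fitted concentration-response curves.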
KB-3-1 cytotox – kills parental KB-3-1 adenocarcinoma cells; 1.4% of 400,000 active; Potency, µM (series often up to 46.1 µM), hits mostly cytotoxic; KB-3-1 viability, CellTiter-Glo ATP luminescence, 72 h; also: nearly all actives have a fitted effect of over 60% in size
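Parental KB-3-1 viability, qHTS format: 72 h compound exposure, 37 °C; CellTiter-Glo; media-only wells and DMSO plates as controls; concentration-effect fits on corrected data.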
TDP1 cell CPT – growth inhibition of DT40 Tdp1-/-;hTDP1 cells with camptothecin (screen for TDP1 inhibitors) | Potency, µM (series often up to 46.2 µM), without a hit: at the top dose activity change, negative = growth inhibition, most hits filed as inhibitors | 12% of 420,000 active | AID 686979 | chicken DT40 Tdp1-/-;hTDP1 cells + 20 nM CPT, ATP luminescence, 48 h; also: nearly all actives have a fitted effect of over 55% in size
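Chicken DT40 Tdp1-/- cells complemented with human TDP1, 400 cells/well, exposed to compounds plus 20 nM camptothecin for at least 48 h at 37 C; viability read as ATP content by CellTiter-Glo luminescence.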
TDP1 cell noCPT – qHTS for Inhibitors of human tyrosyl-DNA phosphodiesterase 1 (TDP1): qHTS in cells in absence of CPT; DT40 Tdp1-/- hTDP1 cells, no CPT, ATP luminescence, 48 h; Potency, µM (series often up to 46.2 µM), without a hit: at the highest dose activity change, negative = growth inhibition, most hits filed as inhibitors; 15% of 420,000 active; AID 686978, 2013; also: nearly all actives have a fitted effect of over 55% in size
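Compound effects on proliferation are scored in DT40 Tdp1-/-;hTDP1 cells in the absence of CPT. ATP levels (CellTiter-Glo luminescence) are recorded after a ≥48 hr, 37 °C incubation.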
Active calls of the source: *; i = inactive; u = inconclusive; x = no result shown. The list is not random: actives were taken first. Their share in the collection is about 19%. Calls follow the shape of the dose curve; as a rule, active = well fitted curve in the direction sought with a large enough effect; inconclusive = small, poorly fitted or top-dose-only effect, or another doubt; inactive = no such curve, though single readings can be large; an effect the other way counts as inactive or inconclusive. Unless noted, % is scaled to controls: 0 for no effect and ±100 for the full control effect; potency is read from the fitted curve at half-maximal effect.

SMILES | HT1080-NT tox | HT1080 IDH1KD tx | KB-V1 cytotox | KB-3-1 cytotox | TDP1 cell CPT | TDP1 cell noCPT
O=S(=O)(c1ccccc1)N1CCC2(CC1)CN(c1ccncc1)C2 | x | x | x | x | u | 9.2µM*
CN1CCN(c2ncnc3c2cnn3-c2cccc(Cl)c2)CC1 | x | x | u | i | 16.4µM* | 16.4µM*
Cc1ccccc1CN1C(=O)c2ccccc2Sc2ccc(C(=O)NCCN3CCOCC3)cc21 | -29.0% | -28.7% | i | i | u | 23.1µM*
COc1cc2ccccc2cc1C(=O)Nc1ccccc1N1CCN(S(C)(=O)=O)CC1 | 2.9% | -12.7% | 4.11µM* | i | 20.6µM* | 20.6µM*
COCCNC(=O)CCc1c(C)nc2c(c(C)nn2-c2ccc(C)c(C)c2)c1C | 2.5% | -0.9% | i | i | u | 16.4µM*
CCOc1ccc(OCc2cccc(C(=O)N3CCCC3)c2)cc1 | -5.9% | 9.2% | u | i | -20.1% | -28.3%
COc1cccc(C(=O)NCC(c2ccc3c(c2)OCO3)N2CCOCC2)c1 (configuration not stated) | x | x | i | i | -19.2% | -16.6%
Cc1ccc2cc(CN(CCN3CCCC3)C(=O)Nc3ccc(F)cc3)c(=O)[nH]c2c1C | 23.1µM* | u | i | i | 23.1µM* | 18.4µM*
CCOc1ccc(OCCC(=O)OCC(=O)NC2CCCCC2)cc1 | -1.4% | -1.0% | i | i | -6.8% | -2.8%
Cc1ccccc1Cn1c2ccccc2c2cnn(CC(=O)NCc3cccc(Cl)c3)c(=O)c21 | x | x | i | i | 14.6µM* | -103.4%
N#Cc1c(N)c2ccccn2c1C(=O)c1ccc(Br)cc1 | -14.5% | -15.7% | i | i | u | u
COc1cc(/C(C)=C/c2ccccc2)c2c(c1)oc1ccccc12 | x | x | i | i | u | 14.1µM*
O=[N+]([O-])c1cc(/C=N/OCc2c(Cl)cccc2Cl)ccc1N1CCOCC1 | 3.9% | 1.5% | 13µM* | u | u | -29.4%
COCC(C)n1c(C)cc(C(=O)CN2c3cccc4cccc(c34)S2(=O)=O)c1C (configuration not stated) | -0.5% | 1.3% | i | i | -27.2% | u
CC12CCC(=O)N1C(C(=O)N1CCN(S(=O)(=O)c3ccc(F)c(F)c3)CC1)CS2 (configuration not stated) | 0.5% | 0.7% | i | i | 4.1% | -19.3%
O=C1CCC[C@@H]2C[C@@]3(C[C@@H]4CCN1[C@H]24)Nc1cc([N+](=O)[O-])ccc1NC3=NCc1ccccc1 | x | x | i | i | u | u
c1cc(CNc2ccc3c(c2)OCO3)ccn1 | 8.1% | 5.2% | i | i | -22.5% | -15.3%
C[C@@H]1COC(=O)[C@H](NC(=O)OCC2c3ccccc3-c3ccccc32)C/C=C\C[C@@H](CC(=O)N[C@H](CO)Cc2ccccc2)C(=O)N1 | -0.7% | -17.4% | u | i | 18.4µM* | 20.6µM*
CS(=O)(=O)N(CC(=O)N1CCN(c2ccccc2F)CC1)C1CCCCC1 | -0.6% | -0.9% | u | i | -27.9% | u
COc1ccc(-c2nc3ccccc3o2)cc1NC(=O)COc1ccc(C(C)(C)C)cc1 | x | x | x | x | u | 16.4µM*
CCCCOc1ccc(C(=O)Nc2cccc(C)n2)cc1 | -6.3% | 3.2% | 16.4µM* | u | u | u
CC[C@H](C)[C@H](NC(=O)OCC1c2ccccc2-c2ccccc21)C(=O)O | x | x | x | x | -11.3% | -2.6%
O=C(CSc1ccccc1C(=O)O)c1ccc([N+](=O)[O-])cc1 | 1.4% | -5.4% | i | i | u | u
COc1ccc([C@H]2C[C@H](O)[C@@H](n3cc(-c4ccc(F)cc4)nn3)CN2C(=O)c2cccs2)cc1 | -5.7% | -2.4% | i | i | u | u
Cn1c(=O)[nH]c(=O)c2c1nc(N1CCOCC1)n2CCSc1nnnn1-c1ccccc1 | 15.0% | 15.0% | i | i | -9.7% | 17.7%
COc1ccccc1Oc1ccc(-c2cnc3ccccc3n2)cc1[N+](=O)[O-] | u | u | u | i | 23.1µM* | 7.31µM*
